{"source": "PubChem BioAssay AID686928", "about": "(Broad Institute, 2013)", "assay": "human cervical cancer cell viability loss – 24 h, plate reader, dry powder, cytotoxicity control, dose response (AID 686928)", "note": "Results with a measured potency or affinity are listed apart. Activity calls are given as the source filed them. How the calls were made is not given here.", "data": [{"smiles": "CCCCCCCCCC(=O)C(O)CC", "note": "(configuration not stated)", "values": [{"measurement": "outcome", "value": "inactive"}]}, {"smiles": "CCn1nnnc1N", "values": [{"measurement": "outcome", "value": "inactive"}]}]}
